Screening results as filed in PubChem.
EBV gp42 inh: blocks Epstein-Barr virus glycoprotein 42 binding | Q1HVG2 | Fluorescence polarization binding assay, mP read-out | inhibition, % (tested at 21.74 µM) | actives 0.42% (n = 220,000); in the data active means inhibition above about 50%
MCL1 BIM primary: disrupts human MCL1 binding to BIM-BH3 peptide | actives 0.68% (n = 320,000) | Q07820 | inhibition, % at 10.9 µM | AID 2057 | GST-MCL1 / FITC-Bim-BH3 fluorescence polarization;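 active means inhibition above the mean inhibition of all tested compounds plus 3 SD, set per campaign, cut at about 40% in these data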;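 further: higher means more loss of mP so more displacement of Bim peptide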
GLD-1 RNA inh: GLD-1-TGE RNA interaction inhibition (C. elegans) | Q17339 | purified GLD-1 + fluorescein TGE RNA, fluorescence polarization | inhibition, % at 5.96 µM | actives 0.44% (n = 320,000);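 active means percent inhibition above a per-plate cutoff, the plate mean of test compounds plus 3 SD, cut at about 30% in these data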
Target sequence (Q17339 whole entry, looked up): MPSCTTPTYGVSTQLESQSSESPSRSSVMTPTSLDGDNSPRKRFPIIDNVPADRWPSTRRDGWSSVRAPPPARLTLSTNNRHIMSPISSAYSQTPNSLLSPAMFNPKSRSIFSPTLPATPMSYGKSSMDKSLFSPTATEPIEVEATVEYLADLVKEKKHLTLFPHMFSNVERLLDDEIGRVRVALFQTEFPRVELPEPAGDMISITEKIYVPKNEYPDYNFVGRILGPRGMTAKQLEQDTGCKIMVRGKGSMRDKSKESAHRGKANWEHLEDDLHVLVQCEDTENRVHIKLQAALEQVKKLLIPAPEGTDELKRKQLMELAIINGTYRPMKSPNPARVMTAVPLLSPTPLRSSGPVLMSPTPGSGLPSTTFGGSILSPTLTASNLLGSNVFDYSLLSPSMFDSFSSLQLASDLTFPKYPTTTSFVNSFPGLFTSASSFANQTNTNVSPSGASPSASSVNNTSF
Bcl-xL primary: inhibitors of human Bcl-xL | actives 0.7% (n = 320,000) | inhibition, % at 10.9 µM | AID 2129 | Q07817 | GST-Bcl-xL / FITC-Bim BH3 peptide fluorescence polarization;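 active means inhibition above the mean of all tested compounds plus 3 SD, cutoff set per campaign, cut at about 30% in these data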;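 further: inhibitors lower millipolarization by displacing the labeled peptide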
MEX-5 binding: C. elegans MEX-5 TCR-2 RNA binding activity | MEX-5/FITC-TCR2 RNA binding, fluorescence polarization; hits give low values | activity score (negative = inhibition of binding), % at 10 µM | actives 0.38% (n = 300,000);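 active means inhibition past about -25% in most replicates, and total fluorescence under double the plate's negative control median, limit read from the data; inconclusive means replicates evenly split on the limit, or fluorescence at least double controls; inactive means too little inhibition in most replicates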
Bcl-xL conf: counter-screen for MCL1 inhibitors: confirmation of human Bcl-xL inhibitors | actives 54% (n = 1,700) | shares compounds with MCL1 BIM primary | inhibition, % at 10.9 µM | GST-Bcl-xL / FITC-Bim BH3 peptide FP binding;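 active means inhibition above a cutoff equal to the mean inhibition of all tested compounds plus 3 SD, cut at about 30% in these data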
MCL1 inh confirm: MCL1-BIM-BH3 interaction inhibition, confirmation; shares compounds with MCL1 BIM primary; GST-MCL1 / FITC-Bim-BH3 fluorescence polarization; inhibition, % at 10.9 µM; actives 61% (n = 1,700); AID 2168;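 active means inhibition above the average of all tested compounds plus 3 SD, cut at about 40% in these data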
Each line names hits and unclear results; the compound was inactive in the other large screens (follow-up assays come after a bar, where shown). Compounds with a hit are over-represented: about 1.3% of the library has one in this group of screens.

O=c1c2c3c(sc2[nH]c(=S)n1Cc1ccco1)CCC3	MCL1 BIM primary 48 | Bcl-xL conf inactive | MCL1 inh confirm 41
CCOC(=O)C1(Cc2cccc(Cl)c2)CCCN(C(=O)c2c(CC)noc2C)C1 (centres undefined)	MCL1 BIM primary 42 (no result: EBV gp42 inh) | Bcl-xL conf inactive | MCL1 inh confirm inactive
CCCCCCCCCCCC1=C(O)C(=O)C=C(O)C1=O	MCL1 BIM primary 52.4 (no result: EBV gp42 inh) | Bcl-xL conf 45.8 | MCL1 inh confirm 75.5
c1coc(-c2nc3ccccc3nc2-c2ccco2)c1	MCL1 BIM primary 60, Bcl-xL primary 34, MEX-5 binding inconclusive | Bcl-xL conf 34 | MCL1 inh confirm 42
COC1=CC(=O)C(O)=C(CCCCCCC/C=C/CCCCCCCC2=C(O)C(=O)C=C(OC)C2=O)C1=O	MCL1 BIM primary 106.9, Bcl-xL primary 45.1 (no result: EBV gp42 inh) | Bcl-xL conf 32.2 | MCL1 inh confirm 81.4
Cc1cccc(N2C(N)=C(C#N)C(C#N)(C#N)C2c2ccccc2)c1 (centres undefined)	none
CCn1cc(C(=O)OCC(=O)c2cc(C)n(-c3ccc(OC(F)F)cc3)c2C)c(=O)c2ccc(C)nc21	none
COc1cc(/C=C2\SC(=S)N(c3cccnc3)C2=O)ccc1O	MCL1 BIM primary 60 | Bcl-xL conf inactive | MCL1 inh confirm 44
Cc1ccc(NC(=O)c2cc(C)nn2-c2ccccc2)cc1	MCL1 BIM primary active, GLD-1 RNA inh 161, Bcl-xL primary active | Bcl-xL conf inactive | MCL1 inh confirm inactive
CC(C)(C)OC(=O)N1CC=C2C(C#N)=C(N)C(C#N)(C#N)C(c3cccs3)C2C1 (centres undefined)	none
CN(Cc1nc2ccccc2c(=O)[nH]1)C(=O)c1ccc(NC(=O)CSc2nnnn2C)cc1	MCL1 BIM primary 44.2 (no result: EBV gp42 inh, MEX-5 binding) | Bcl-xL conf inactive | MCL1 inh confirm inactive
C=CCSc1nnc(NC(=O)CCN2C(=O)C3CC=CCC3C2=O)s1 (centres undefined)	MCL1 BIM primary active, GLD-1 RNA inh 77, Bcl-xL primary 85 (no result: EBV gp42 inh, MEX-5 binding) | Bcl-xL conf inactive | MCL1 inh confirm inactive
O=C(CCN1C(=O)/C(=C/c2ccco2)SC1=S)Nc1ccc(O)cc1C(=O)O	none (no result: EBV gp42 inh, MCL1 BIM primary, GLD-1 RNA inh, Bcl-xL primary)
C/C(=C\C(=O)c1ccccc1)Nc1ccc(O)cc1	none
CCOC(=O)c1ccc2c(c1)N(C)C(=O)c1ccccc1S2	none (no result: EBV gp42 inh)
CC(=O)Nc1ccc(NC2=C(Cl)C(=O)c3ccccc3C2=O)cc1	none (no result: MCL1 BIM primary, GLD-1 RNA inh, Bcl-xL primary)
Brc1ccc(C2=Nc3cccc4cccc(c34)N2)o1	MCL1 BIM primary 41 | Bcl-xL conf inactive | MCL1 inh confirm inactive
CCCOc1ccc(/C(CC)=N/NC(=O)C2(C)CC2(Br)Br)cc1 (centres undefined)	MCL1 BIM primary 112, GLD-1 RNA inh 112, Bcl-xL primary 97 | Bcl-xL conf inactive | MCL1 inh confirm inactive
O=C(Cn1ccc([N+](=O)[O-])n1)Nc1ccccn1	none
CCCN(CCC)C(=O)c1cc([N+](=O)[O-])cc2c1-c1ccc([N+](=O)[O-])cc1C2=C(C#N)C#N	none
CCc1ccc(/C=C2/SC(=S)N(CCC(=O)Nc3cccc(C(=O)O)c3)C2=O)cc1	none (no result: EBV gp42 inh)
COc1ccc(CCNC(=O)c2ccc(CNS(=O)(=O)c3cc(C)ccc3C)cc2)cc1OC	none
O=C(CN1c2ccccc2Sc2ccccc21)NNC(=S)Nc1ccc(Cl)cc1	none
O=C(O)c1cccc2c1C(=O)c1ccc(N3CCCC3)cc1S2(=O)=O	MCL1 BIM primary 131, GLD-1 RNA inh 80, Bcl-xL primary 112 (no result: EBV gp42 inh, MEX-5 binding) | Bcl-xL conf 104 | MCL1 inh confirm 122
CCN1CCc2c(C#N)c(N3CCCCC3)nc(NCc3ccccc3)c2C1	none
COc1cccc(OCCCn2cc(/C=C3/C(=N)N4C=C(C)SC4=NC3=O)c3ccccc32)c1	MCL1 BIM primary 66, Bcl-xL primary 59, MEX-5 binding -29 | Bcl-xL conf inactive | MCL1 inh confirm inactive
